A number with no mark means an inactive call. Records with an inconclusive call do not appear. A call without a number means that no potency is given here. Activity calls are given as the source filed them. Calls follow the shape of the dose curve; as a rule, active = well fitted curve in the direction sought with a large enough effect in the repeat runs; inconclusive = weak or mixed curves; inactive = no such curve, though single readings can be large; an effect the other way counts as inactive or inconclusive.
Columns and labels:
[1] = A CellTox Green Cytotoxicity Assay to monitor cytotoxicity in HEK293 cells - 0 hour (AID 1224869); settings: CellTox Green fluorescence; series mostly up to 76.8 µM; also: nearly all actives have a fitted effect of over 50% in size
Outline: (§1)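 Homogeneous no-lysis format: HEK293 cell suspension mixed with CellTox Green reagent, seeded, incubated 5 h at 37 C/5% CO2, then dosed by pintool with compound in DMSO.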

[2] = qHTS RealTime-Glo MT Cell Viability Assay in HepG2 cells - 40 hour (AID 1224870); settings: RealTime-Glo luminescence; series mostly up to 76.8 µM; also: nearly all actives have a fitted effect of over 50% in size
Outline: (§2)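 HepG2 cells (600/well) mixed with RealTime-Glo MT reagent, settled 5 h at 37 C/5% CO2 before compound addition. Nonlytic NanoLuc luminescence from viable-cell prosubstrate reduction read repeatedly during 40 h treatment at 37 C.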

[3] = A CellTox Green Cytotoxicity Assay to monitor cytotoxicity in HEK293 cells - 40 hour (AID 1224871); settings: CellTox Green fluorescence; series mostly up to 76.8 µM; also: nearly all actives have a fitted effect of over 45% in size
Outline: as §1

[4] = qHTS RealTime-Glo MT Cell Viability Assay in HEK293 cells - 16 hour (AID 1224872); settings: RealTime-Glo luminescence; series mostly up to 76.8 µM; also: top concentration of the series differs between compounds; nearly all actives have a fitted effect of over 50% in size
Outline: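 Tox21 10K qHTS, HEK293, 600 cells/well, RealTime-Glo reagent co-dispensed with cells; 5 h preincubation, compound by pintool, 37 C, luminescence at 0–40 h.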

[5] = qHTS RealTime-Glo MT Cell Viability Assay in HepG2 cells - 8 hour (AID 1224873); settings: RealTime-Glo luminescence; series mostly up to 76.8 µM; also: nearly all actives have a fitted effect of over 55% in size
Outline: as §2

[6] = A CellTox Green Cytotoxicity Assay to monitor cytotoxicity in HEK293 cells - 24 hour (AID 1224875); settings: CellTox Green fluorescence; series mostly up to 76.8 µM; also: nearly all actives have a fitted effect of over 45% in size
Outline: as §1

[7] = A CellTox Green Cytotoxicity Assay to monitor cytotoxicity in HepG2 cells - 16 hour (AID 1224876); settings: CellTox Green fluorescence; series mostly up to 76.8 µM; also: nearly all actives have a fitted effect of over 45% in size; also: potency is read from the fitted curve at half-maximal effect
Outline: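 Fluorescent DNA-binding dye, 600 HepG2 cells/well, 5 h preincubation then compound in DMSO; same plates read at 0–40 h, 37 C.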

[8] = qHTS RealTime-Glo MT Cell Viability Assay in HepG2 cells - 32 hour (AID 1224877); settings: RealTime-Glo luminescence; series mostly up to 76.8 µM; also: nearly all actives have a fitted effect of over 55% in size
Outline: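 Cells + NanoLuc/prosubstrate dispensed (600 cells/well) → 5 h at 37 C/5% CO2 → compounds in DMSO transferred → 40 h incubation at 37 C, luminescence read at 0, 8, 16, 24, 32, 40 h.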

[9] = qHTS RealTime-Glo MT Cell Viability Assay in HEK293 cells - 40 hour (AID 1224874); settings: RealTime-Glo luminescence; max response: hits give low values; also: nearly all actives have a fitted effect of over 50% in size
Outline: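 Measured as luminescence from the same continuously cultured HEK293 wells at successive time points (0, 8, 16, 24, 32, 40 h) after compound addition. Reagent present from seeding; dosing at 5 h; incubation 37 C.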

With CSc1cnccn1 the Potency [1] was “inactive”, the outcome [2] was “inactive” and the Potency [3] was “inactive”. The Potency [4] was “inactive”, the outcome [5] was “inactive” and the Potency [6] was “inactive”. For the same compound, the Potency [7] was “inactive” and the outcome [8] was “inactive”.
For CC12CCC(C1)C(C)(C)C2O (configuration not stated), the outcome [2] was “inactive”, the Potency [4] was “inactive” and the outcome [5] was “inactive”. The Potency [7] was 1.95 µM (active) and the outcome [8] was “inactive”.
With CN(C)CCN(C)CCO the Potency [1] was “inactive”, the outcome [2] was “inactive” and the Potency [3] was “inactive”. For the same compound, the outcome [5] was “inactive”, the Potency [6] was “inactive” and the Potency [7] was “inactive”. For the same compound, the outcome [8] was “inactive”.
In the case of CCCCCCCCCCCCCBr, the Potency [1] is reported as “inactive”, the outcome [2] is reported as “inactive” and the Potency [3] is reported as “inactive”. The outcome [5] was “inactive”, the Potency [6] was “inactive” and the Potency [7] was “inactive”. For the same compound, the outcome [8] was “inactive”.
For OC1(c2ccc(Cl)cc2)CCNCC1, the Potency [1] was “inactive”, the outcome [2] was “inactive” and the Potency [3] was “inactive”. The outcome [5] was “inactive”, the max response [9] was 3.5% and the Potency [6] was “inactive”. The Potency [7] was “inactive” and the outcome [8] was “inactive”.
For Nc1nnnn1-c1ccccc1, the Potency [1] was “inactive”, the outcome [2] was “inactive” and the Potency [3] was “inactive”. For the same compound, the outcome [5] was “inactive”, the max response [9] was 0.0553% and the Potency [6] was “inactive”. The outcome [8] was “inactive”.
For c1ccc(B(c2ccccc2)c2ccccc2)cc1, the Potency [1] was “inactive”, the outcome [2] was “inactive” and the Potency [3] was “inactive”. For the same compound, the outcome [5] was “inactive”, the Potency [6] was “inactive” and the Potency [7] was “inactive”. For the same compound, the outcome [8] was “inactive”.
For CCCCOCCOC(=O)COc1ccc(Cl)cc1Cl, the Potency [1] was “inactive”, the outcome [2] was “inactive” and the Potency [3] was “inactive”. For the same compound, the Potency [4] was “inactive”, the outcome [5] was “inactive” and the max response [9] was 1.37%. For the same compound, the Potency [6] was “inactive”, the Potency [7] was “inactive” and the outcome [8] was “inactive”.
In the case of COc1cc(OC)nc(O[C@H](C(=O)O)C(OC)(c2ccccc2)c2ccccc2)n1, the Potency [1] is reported as “inactive”, the outcome [2] is reported as “inactive” and the Potency [3] is reported as “inactive”. The Potency [4] was “inactive”, the outcome [5] was “inactive” and the Potency [6] was “inactive”. For the same compound, the Potency [7] was “inactive” and the outcome [8] was “inactive”.
In the case of CC(=O)O[C@H]1C[C@@H]2CC[C@@]1(C)C2(C)C, the Potency [1] is reported as “inactive”, the outcome [2] is reported as “inactive” and the Potency [3] is reported as “inactive”. For the same compound, the Potency [4] was “inactive”, the outcome [5] was “inactive” and the max response [9] was 4.28%. For the same compound, the Potency [6] was “inactive”, the Potency [7] was “inactive” and the outcome [8] was “inactive”.
With CC(O)CC(C)O (configuration not stated) the Potency [1] was “inactive”, the outcome [2] was “inactive” and the Potency [3] was “inactive”. The outcome [5] was “inactive”, the max response [9] was 0.995% and the Potency [6] was “inactive”. The Potency [7] was “inactive” and the outcome [8] was “inactive”.
For O=C(Cl)c1ccccc1[N+](=O)[O-], the Potency [1] was “inactive”, the outcome [2] was “inactive” and the Potency [3] was “inactive”. The Potency [4] was “inactive”, the outcome [5] was “inactive” and the max response [9] was 9.73%. The Potency [6] was “inactive”, the Potency [7] was “inactive” and the outcome [8] was “inactive”.
In the case of Cc1c(N)cccc1Cl, the Potency [1] is reported as “inactive”, the outcome [2] is reported as “inactive” and the Potency [3] is reported as “inactive”. For the same compound, the outcome [5] was “inactive”, the max response [9] was 5.05% and the Potency [6] was “inactive”. The Potency [7] was “inactive” and the outcome [8] was “inactive”.
In the case of NCC1(Cc2noc(=O)[nH]2)CCCCC1, the Potency [1] is reported as “inactive”, the outcome [2] is reported as “inactive” and the Potency [3] is reported as “inactive”. The Potency [4] was “inactive”, the outcome [5] was “inactive” and the Potency [6] was “inactive”. The Potency [7] was “inactive” and the outcome [8] was “inactive”.
In the case of O=Cc1ccccc1Cl, the outcome [2] is reported as “inactive”, the Potency [4] is reported as “inactive” and the outcome [5] is reported as “inactive”. For the same compound, the max response [9] was 4.59%, the Potency [7] was “inactive” and the outcome [8] was “inactive”.
For C/C=C(\C)C(C)=O, the Potency [1] was “inactive”, the outcome [2] was “inactive” and the Potency [3] was “inactive”. The Potency [4] was “inactive”, the outcome [5] was “inactive” and the Potency [6] was “inactive”. For the same compound, the Potency [7] was “inactive” and the outcome [8] was “inactive”.
With OCC1(CO)COCOC1 the Potency [1] was “inactive”, the outcome [2] was “inactive” and the Potency [3] was “inactive”. For the same compound, the Potency [4] was “inactive”, the outcome [5] was “inactive” and the max response [9] was -1.51%. The Potency [6] was “inactive”, the Potency [7] was “inactive” and the outcome [8] was “inactive”.
With C[C@@H](O)C(=O)O the Potency [1] was “inactive”, the outcome [2] was “inactive” and the Potency [3] was “inactive”. For the same compound, the Potency [4] was “inactive”, the outcome [5] was “inactive” and the Potency [6] was “inactive”. The Potency [7] was “inactive” and the outcome [8] was “inactive”.
In the case of C=CCSSCCC, the Potency [1] is reported as “inactive”, the outcome [2] is reported as “inactive” and the Potency [3] is reported as “inactive”. The outcome [5] was “inactive”, the Potency [6] was “inactive” and the Potency [7] was “inactive”. The outcome [8] was “inactive”.
With Cc1cc(C)c(C(=O)O)c(C)c1 the Potency [1] was “inactive”, the outcome [2] was “inactive” and the Potency [3] was “inactive”. For the same compound, the Potency [4] was “inactive”, the outcome [5] was “inactive” and the max response [9] was 1.4%. The Potency [6] was “inactive”, the Potency [7] was “inactive” and the outcome [8] was “inactive”.
In the case of CC(O)COC(C)(C)C (configuration not stated), the Potency [1] is reported as “inactive”, the outcome [2] is reported as “inactive” and the Potency [3] is reported as “inactive”. For the same compound, the outcome [5] was “inactive”, the max response [9] was 7.99% and the Potency [6] was “inactive”. The Potency [7] was “inactive” and the outcome [8] was “inactive”.
In the case of CN(C)CC/C=C1/c2ccccc2COc2ccc(CC(=O)O)cc21, the Potency [1] is reported as “inactive”, the Potency [3] is reported as “inactive” and the Potency [6] is reported as “inactive”. The Potency [7] was “inactive”.
Work on [O]=[Mo](=[O])=[O] yielded a cytotoxicity [1] of -18.1% [at 15.8 µM], an activity change, negative = cytotoxic [2] of -4.78% [at 15.8 µM] and a cytotoxicity increase [3] of -43.2% [at 15.8 µM]. The viability change, negative = cytotoxic [5] was 2.7% [at 15.8 µM], the activity change [6] was -37.6% [at 15.8 µM, hits give high values] and the cytotoxicity increase [7] was -8.07% [at 15.8 µM]. The activity change, negative = cytotoxic [8] was 0.396% [at 15.8 µM].
For CC(C)C[C@@H]1[C@H](c2ccccc2)OC(=O)N1CCCN1CCCCCC1, the Potency [1] was “inactive”, the outcome [2] was “inactive” and the Potency [3] was “inactive”. For the same compound, the outcome [5] was “inactive”, the Potency [6] was “inactive” and the Potency [7] was “inactive”. For the same compound, the outcome [8] was “inactive”.
With CN1C[C@@H]2C[C@H]1CN2c1cc2c(cc1F)c(=O)c(C(=O)O)cn2C1CC1 the cytotoxicity [1] was -0.324% [at 15.8 µM], the activity change, negative = cytotoxic [2] was 1.94% [at 15.8 µM] and the cytotoxicity increase [3] was -7.03% [at 15.8 µM]. The activity change, negative = cytotoxicity [4] was 1.79% [at 15.8 µM], the viability change, negative = cytotoxic [5] was 8.97% [at 15.8 µM] and the activity change [6] was -6.09% [at 15.8 µM, hits give high values]. It also gave a cytotoxicity increase [7] of 2.35% [at 15.8 µM] and an activity change, negative = cytotoxic [8] of 4.04% [at 15.8 µM].
With C=CCN1C[C@H](C(=O)N(CCCN(C)C)C(=O)NCC)C[C@@H]2c3cccc4[nH]cc(c34)C[C@H]21 the Potency [1] was “inactive”, the outcome [2] was “inactive” and the Potency [3] was “inactive”. For the same compound, the Potency [4] was “inactive”, the outcome [5] was “inactive” and the max response [9] was 0.226%. The Potency [6] was “inactive”, the Potency [7] was “inactive” and the outcome [8] was “inactive”.
For COC(=O)CCCCC(CCSS/C(CCO)=C(\C)N(C=O)Cc1cnc(C)nc1N)SC(C)=O (configuration not stated), the Potency [1] was “inactive”, the outcome [2] was “inactive” and the Potency [3] was “inactive”. For the same compound, the Potency [4] was “inactive”, the outcome [5] was “inactive” and the Potency [6] was “inactive”. The Potency [7] was “inactive” and the outcome [8] was “inactive”.
In the case of Cn1c(=O)c2c(ncn2CCO)n(C)c1=O, the Potency [1] is reported as “inactive”, the outcome [2] is reported as “inactive” and the Potency [3] is reported as “inactive”. For the same compound, the outcome [5] was “inactive”, the Potency [6] was “inactive” and the outcome [8] was “inactive”.

Reference: PubChem BioAssay (Tox21)
